High-throughput results: PubChem, several laboratories
Shown are actives, neighbours in structure and some others; about 22% of the full set was active somewhere.
CYP2C9 inhib: blocks human cytochrome P450 2C9; inhibition, % at 5 µM; actives 20% (n = 96,000); CYP2C9 Supersomes, luciferin-H conversion, luminescence; P11712;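 active means blocking of liver enzyme CYP2C9 beyond about 50% at 5 µM, limit read from the data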
CYP2C19 inhib: human CYP2C19 inhibition. inhibition, % at 5 µM. P33261. CYP2C19 Supersomes, luciferin-H EGE luminescence, 30 min. actives 21% (n = 96,000);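 active means CYP2C19 inhibition above a set limit at 5 µM in the primary screen, cut at about 50% in these data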;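 further: plate controls were negative control wells for no effect and 2.5 mM tranylcypromine positive control for full effect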
Target sequence (P33261 whole entry, looked up): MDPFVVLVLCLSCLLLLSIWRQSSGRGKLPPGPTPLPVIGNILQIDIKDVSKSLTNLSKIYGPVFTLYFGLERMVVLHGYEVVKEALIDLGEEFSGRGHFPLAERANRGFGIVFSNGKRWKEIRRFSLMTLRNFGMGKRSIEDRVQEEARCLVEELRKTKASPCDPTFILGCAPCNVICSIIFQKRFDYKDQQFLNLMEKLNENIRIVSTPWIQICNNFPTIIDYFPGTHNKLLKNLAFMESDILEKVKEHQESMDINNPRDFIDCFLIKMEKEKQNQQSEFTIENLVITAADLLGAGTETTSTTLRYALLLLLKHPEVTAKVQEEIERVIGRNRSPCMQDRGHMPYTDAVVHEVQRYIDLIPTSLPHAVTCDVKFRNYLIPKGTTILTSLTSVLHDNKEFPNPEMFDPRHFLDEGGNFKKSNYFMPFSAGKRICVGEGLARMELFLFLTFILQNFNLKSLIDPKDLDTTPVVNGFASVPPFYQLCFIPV
CYP2C19 act: increases human CYP2C19 enzyme activity; 96,000 tested, under 10 active; AID 1025; recombinant CYP2C19, luciferin-H EGE luminescence; stronger effect = higher value; 0 = fully inhibited enzyme, 1 = untreated enzyme; activation factor at 5 µM;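 active means activation factor of at least 2 at 5 µM in the primary screen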;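 further: 0 = wells with 2.5 mM tranylcypromine and 1 = vehicle-only wells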
F-actin modifier: modifiers of cytoskeleton assembly; HUVEC TNFa F-actin phalloidin imaging, high content; inhibition, % at 2 µM; actives 0.18% (n = 91,000); AID 836;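 active means inhibition above the batch mean plus 3 SD and confirmed as a hit by visual image inspection, cut at about 30% in these data, passing the limit was not always enough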
E-sel TNF inh: blocks E-selectin expression induced by TNF alpha | HUVEC TNFa-induced E-selectin immunofluorescence, high content | inhibition, % at 2 µM | actives 0.71% (n = 120,000);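 active means inhibition above the batch mean plus 3 SD, and confirmed as a hit on visual image review, cut at about 43% in these data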;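 further: 0% = TNF-stimulated DMSO wells and 100% = unstimulated control wells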
CYP2C9 activ: increases human cytochrome P450 2C9 activity. P11712. recombinant CYP2C9, luciferin-H conversion, luminescence; stronger effect = higher value; factor 1 = untreated enzyme, 0 = blocked. activation factor at 5 µM. actives 1.4% (n = 96,000). AID 1024;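 active means activation factor of 2 or more for CYP2C9 at a 5 µM dose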;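 further: 0 = sulfaphenazole-blocked wells and 1 = vehicle-only wells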
An asterisk follows results filed as active; nt = not tested or not shown.

SMILES	CYP2C9 inhib	CYP2C19 inhib	CYP2C19 act	F-actin modifier	E-sel TNF inh	CYP2C9 activ
N#CCN1C(=S)N=C(Nc2cccc(Cl)c2)C12CCCCC2	8	24	0.8	32	0	0.9
CCCc1noc2c1C(c1ccoc1)C(C#N)=C(N)N2 (stereo not drawn)	26	47	0.5	-4	nt	0.7
COc1cc(C(=O)OCc2ccc(C)cc2)cc(NC(=O)c2cccs2)c1OC	nt	nt	nt	nt	-18	nt
COc1cc(NS(=O)(=O)c2ccc(Nc3nc(-c4cccc([N+](=O)[O-])c4)cs3)cc2)nc(OC)n1	nt	nt	nt	nt	3	nt
CCOC(=O)c1c(C)nc2ccc(C)cn12	-4	32	0.7	-13	7	1
O=C(COc1ccc(Cl)cc1)Nc1nnc(C2=COCCO2)o1	nt	nt	nt	nt	-3	nt
O=C(NCc1ccc(Cl)cc1)C(=O)NCC(c1cccnc1)N1CCN(c2ccc(F)cc2)CC1 (stereo not drawn)	nt	nt	nt	nt	-29	nt
CC1=CC(C)C2(CO)COC(c3ccccc3O)C1C2C (stereo not drawn)	64*	90*	0.1	5	10	0.4
COc1ccccc1-c1nc(C(N)=O)c2[nH]c(=O)n(-c3cccc(C)c3)c2n1	33	15	0.8	-3	nt	0.7
O=C(NCc1cccnc1)C(=O)Nc1nc2ccccc2s1	nt	nt	nt	nt	-26	nt
COc1ccc(CCNC(=O)c2csc3c2CCCC3)cc1OC	nt	nt	nt	nt	-10	nt
O/C(=C\Sc1nnc(Cc2ccccc2)o1)c1ccc(Br)cc1	93*	79*	0.2	37	nt	0.1
COc1ccc(N=C2SC(CC(=O)Nc3ccc(OC)cc3OC)C(=O)N2C)cc1 (stereo not drawn)	52*	49	0.5	0	-25	0.5
O=C(CCSc1nc(-c2ccco2)cc(C(F)(F)F)n1)N1CCCc2ccccc21	92*	96*	0	1	-6	0.1
CCOc1cccc(-c2nn3c(-c4cc(C)[nH]n4)nnc3s2)c1	17	10	0.9	17	-26	0.8
CCN(CC)C(=O)COc1ccc(-c2nnc(N3CCCCC3)c3ccccc23)cc1	80*	52*	0.5	-17	-7	0.2
CC1(C)CC(=O)C2=C(C1)NC(SCC(=O)Nc1ccccc1)=C(C#N)C2c1ccco1 (stereo not drawn)	95*	96*	0	-1	-5	0
O=C1c2ccccc2C(Nc2ccc3c(c2)OCCO3)N1Cc1ccc2c(c1)OCO2 (stereo not drawn)	80*	78*	0.2	-10	nt	0.2
Cc1ccc(-n2nnnc2SCc2ccccn2)cc1C	1	57*	0.4	11	6	1
COC(=O)C(O)(NC(=O)OCc1ccccc1)C(F)(F)F (stereo not drawn)	6	42	0.6	nt	5	0.9
CN(C)S(=O)(=O)c1ccc(C(=O)Nc2ccnn2C2CCCCC2)cc1	63*	-4	1	nt	-29	0.4
CCCCc1ccc(S(=O)(=O)Nc2cc(C)on2)cc1	96*	44	0.6	4	-1	0
CCC(C(=O)Nc1ncn[nH]1)(C(F)(F)F)C(F)(F)F	6	-8	1.1	-7	nt	0.9
COc1cccc(C2CC(=O)Nc3cc(OC)c(OC)c(OC)c32)c1OC (stereo not drawn)	47	63*	0.4	-5	10	0.5
Cc1csc2nc(CNS(=O)(=O)c3ccc4c(c3)OCCO4)cn12	-14	64*	0.4	-7	22	1.1
SMILES	CYP2C9 inhib	CYP2C19 inhib	CYP2C19 act	F-actin modifier	E-sel TNF inh	CYP2C9 activ
O=C(c1cccn2c(=O)c3cc4ccccc4cc3nc12)N1CCN(c2ccccc2)CC1	30	30	0.7	4	6	0.7
O=C(NC(NC(=S)Nc1ccc(Cl)c(Cl)c1)C(Cl)(Cl)Cl)c1ccco1 (stereo not drawn)	100*	72*	0.3	nt	-13	0
c1ccc(C(CN2CCOCC2)c2ccccc2)cc1	15	58*	0.4	1	nt	0.8
Cc1cc(S(=O)(=O)N(Cc2ccccc2F)C2CC2)ccc1-n1cnnn1	nt	nt	nt	nt	-27	nt
CCOC(=O)c1cc2sc(C)cc2n1CC(=O)N(CC)CC	-5	54*	0.5	18	9	1
CCSCc1nnc(SCC(=O)c2ccc(OC)cc2)n1C	14	90*	0.1	-9	-15	0.9
CCOC(=O)c1[nH]c(C)c(C(=O)Nc2ccc(Cl)cc2)c1C	3	14	0.9	-22	nt	1
C=C1CC(C)OC(c2ccccc2OCC(O)CN2CCCCC2)C1 (stereo not drawn)	-4	-4	1	-2	nt	1
CCCCCn1c(CNC(=O)c2cccs2)nc2ccccc21	nt	nt	nt	-13	-4	nt
COc1ccccc1NC(=O)COc1ccccc1	-59	46	0.5	-6	-10	1.6
COC(C(=O)Nc1ccc(S(=O)(=O)N2CCCCC2)cc1)c1ccccc1 (stereo not drawn)	80*	46	0.5	-7	-28	0.2
